In PubChem BioAssay (EPA / NIEHS):
Records with an inconclusive call do not appear. Activity calls are given as the source filed them. How the source made its calls: active means hit-call score of the fitted dose curve at least 0.9, where 1 is the maximum; inconclusive means response in the unintended direction; inactive means score below 0.9.

Molecular target: Caspase-1 (Homo sapiens) (UniProt P29466)
Test: NVS_ENZ_hCASP1: NovaScreen (NVS) Enzymatic Assay for human Caspase 1 (CASP1) (AID 2283132)
Protocol: NVS_ENZ_hCASP1 is a biochemical, single-readout assay that uses extracted gene-proteins from E. coli in a cell-free assay. Measurements were taken 1 hour after chemical dosing in a 96-well plate.NVS_ENZ_hCASP1 is one of one assay component(s) measured or calculated from the NVS_ENZ_hCASP1 assay. It is designed to make measurements of enzyme activity, a form of enzyme reporter, as detected with fluorescence intensity signals by Fluorescence technology.Data from the assay component NVS_ENZ_hCASP1 was analyzed into 1 assay endpoint. This assay endpoint, NVS_ENZ_hCASP1, was analyzed in the positive analysis fitting direction relative to DMSO as the negative control and baseline of activity. Using a type of enzyme reporter, loss-of-signal activity can be used to understand changes in the enzymatic activity as they relate to the gene CASP1. Furthermore, this assay endpoint can be referred to as a primary readout, because this assay has produced multiple assay endpoints where this one serves a enzymatic activity function. To generalize the intended target to other relatable targets, this assay endpoint is annotated to the protease intended target family, where the subfamily is cysteine protease.
Binding assays used specific radioligands (tritiated, iodinated) with non-radioactive competitive displacement ligands in agonist or antagonist protocols (as indicated) and various reference compounds and inhibitors to titrate specific binding to receptors and transporters. Most enzyme assays (CYPs, kinases, phosphatases, proteases, HDACs) used recombinant protein and specific substrates (fluorescence mostly, some colorimetric and radioactive) and inhibitors, followed by a biochemical separation of substrate and product. All assays for the biochemical HTS were initially run in duplicate at a single concentration (10 uM for CYP450 assays and 25 uM for all others). Assay-chemical combinations meeting a pre-defined threshold (e.g., 30% inhibition and other criteria defined below) were then run in singleton concentration-response format with maximum concentration of 20 uM for CYPs and 50 uM for all others. Each assay was run with positive and negative controls, and concurrent controls on every plate. The follow-up (secondary) screen tested active chemical-pairs in concentration series, as well as a few additional assays not tested in the primary screen, some selected negative inactives, and several cases re-run in the concentration series for confirmatory purposes.

Chain of Caspase-1 (Homo sapiens) (P29466 whole entry, looked up): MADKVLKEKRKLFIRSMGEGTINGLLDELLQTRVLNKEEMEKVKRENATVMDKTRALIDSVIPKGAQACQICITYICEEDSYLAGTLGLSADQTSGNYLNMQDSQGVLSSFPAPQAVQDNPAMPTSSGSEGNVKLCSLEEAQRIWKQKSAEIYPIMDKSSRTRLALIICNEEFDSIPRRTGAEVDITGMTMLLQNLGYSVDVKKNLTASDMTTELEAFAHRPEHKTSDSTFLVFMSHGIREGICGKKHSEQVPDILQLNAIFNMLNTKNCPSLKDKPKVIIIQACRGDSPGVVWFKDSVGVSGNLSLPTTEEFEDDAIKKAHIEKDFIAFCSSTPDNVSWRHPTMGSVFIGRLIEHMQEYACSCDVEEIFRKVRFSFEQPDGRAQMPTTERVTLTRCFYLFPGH

Structure (SMILES)	outcome	AC50
CCCCCCC(C)OC(=O)COc1nc(F)c(Cl)c(N)c1Cl (stereo not given)	inactive	
CN(C)c1ccc(C(=C2C=CC(=[N+](C)C)C=C2)c2ccc(N(C)C)cc2)cc1	inactive	
S=C([S-])NCCNC(=S)[S-].[Mn+2]	inactive	
O=S(=O)(O)c1ccc(N=Nc2c(O)ccc3cc(S(=O)(=O)O)ccc23)cc1		25 µM (active)
O=C1c2c(O)cccc2Cc2cccc(O)c21		5.01 µM (active)
Nc1ccc2c(c1)C(=O)c1ccccc1C2=O	inactive	
S=C(S)NCCNC(=S)S.[Mn+2].[S-]C([S-])=NCCN=C([S-])[S-].[Zn+2]	inactive	
CCC(O)=C1C(=O)CC(C(=O)O)CC1=O (stereo not given)	inactive	
COc1cc(S(=O)(=O)O)c(C)cc1N=Nc1c(O)ccc2cc(S(=O)(=O)O)ccc12		25 µM (active)
CCc1cc(SCc2sc(-c3ccc(C(F)(F)F)cc3)nc2CN2CCN(c3ccc(OC)cc3)CC2)ccc1OCC(=O)O		46.1 µM (active)
O=C(OC[C@H]1O[C@@H](OC(=O)c2cc(O)c(O)c(OC(=O)c3cc(O)c(O)c(O)c3)c2)[C@H](OC(=O)c2cc(O)c(O)c(OC(=O)c3cc(O)c(O)c(O)c3)c2)[C@@H](OC(=O)c2cc(O)c(O)c(OC(=O)c3cc(O)c(O)c(O)c3)c2)[C@@H]1OC(=O)c1cc(O)c(O)c(OC(=O)c2cc(O)c(O)c(O)c2)c1)c1cc(O)c(O)c(OC(=O)c2cc(O)c(O)c(O)c2)c1		1.14 µM (active)
COc1cc(-c2nc(NC(=O)c3cc4cc(C)cc(C)c4n3CC(=O)O)sc2CCC2CCCCC2)c(OC)cc1Cl		29.1 µM (active)
OC[C@H]1O[C@@](CO)(O[C@H]2O[C@H](CO)[C@@H](O)[C@H](O)[C@H]2O)[C@@H](O)[C@@H]1O	inactive	
CCOc1cccc(-n2cc(C(=O)N3CCN(c4cc(C(=O)O)c5ccccc5c4)CC3)nc2-c2ccc(C)cc2)c1	inactive	
Oc1cc2ccccc2c2ccccc12		12.1 µM (active)
